Data: PubChem BioAssay AID1159580 (chemical genetic matrix, 2015)
Values joined by “and” are separate entries in the source; they are usually repeats but may differ in a detail not shown here. Equal entries are not always repeated. The campaign covered roughly 5,500 compounds. About 2,000 (36%) were called active. Another 18% or so got no clear call; they are omitted. Cut-off read from the data, not from the text of the source: active = normalized growth mostly below about 0.91 (no sharp cut-off); inconclusive = no clear call, values can overlap the other calls; inactive = mostly above about 0.92. The list shows a part of the results.

Assay: chemical genetic growth profiling, strain panel (AID 1159580);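 note: tested at 20 µM; growth read once vehicle control cultures reached saturation at 30 °C; 1 = growth at the plate median or of vehicle wells; lower values mean less growth of the strain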
Settings: S. cerevisiae deletion strains, growth OD

Measured: normalized growth

Cc1ccccc1C(OCCN(C)C)c1ccccc1 (centres undefined)
inactive: locus YAL021C, strain ccr4, hits give low values 0.977 | locus YAL026C, strain drs2, hits give low values 1 | locus YAL030W, strain snc1, hits give low values 1 | locus YAL040C, strain CLN3, hits give low values 0.992 | locus YBL061C, strain skt5, hits give low values 1 | locus YBR009C, strain hhf1, hits give low values 0.996 | locus YBR021W, strain FUR4, hits give low values 0.913 | locus YBR023C, strain chs3, hits give low values 1.01 | locus YBR171W, strain sec66, hits give low values 1.01 | locus YBR229C, strain ROT2, hits give low values 1 | locus YBR231C, strain swc5, hits give low values 1 | locus YBR279W, strain paf1, hits give low values 0.993 | locus YCL011C, strain gbp2, hits give low values 1.01 | locus YCL016C, strain dcc1, hits give low values 1.01 | locus YCL029C, strain bik1, hits give low values 1.01 | locus YCL061C, strain MRC1 (second series), hits give low values 0.987 | locus YCL061C, strain MRC1, hits give low values 1.01 | locus YCL069W, strain vba3, hits give low values 1.01 | locus YCR088W, strain abp1, hits give low values 1 | locus YDL005C, strain med2, hits give low values 0.986 | locus YDL035C, strain GPR1, hits give low values 1.01 | locus YDL040C, strain nat1, hits give low values 1.01 | locus YDL074C, strain BRE1, hits give low values 0.959 | locus YDL101C, strain DUN1, hits give low values 1 | locus YDL134C, strain PPH21, hits give low values 1.01 | locus YDL185W, strain tfp1, hits give low values 1.02 | locus YDL192W, strain arf1, hits give low values 1.01 | locus YDR001C, strain nth1, hits give low values 1.01 | locus YDR069C, strain doa4, hits give low values 0.994 | locus YDR101C, strain arx1, hits give low values 1.01 | locus YDR137W, strain rgp1, hits give low values 1.07 | locus YDR150W, strain NUM1, hits give low values 0.994 | locus YDR159W, strain sac3, hits give low values 1.01 | locus YDR162C, strain NBP2, hits give low values 0.993 | locus YDR195W, strain ref2 0.996 | locus YDR297W, strain sur2, hits give low values 1.01 | locus YDR318W, strain mcm21, hits give low values 1.02 | locus YDR334W, strain swr1, hits give low values 1.01 | locus YDR335W, strain msn5, hits give low values 1 | locus YDR363W, strain ESC2, hits give low values 0.998 | locus YDR388W, hits give low values 1.01 | locus YDR392W, strain spt3, hits give low values 0.966 | locus YDR502C, strain sam2, hits give low values 1.01 | locus YEL003W, strain gim4, hits give low values 0.981 | locus YEL037C, strain rad23, hits give low values 0.999 | locus YEL061C, strain CIN8 (second series), hits give low values 1.01 | locus YEL061C, strain CIN8, hits give low values 1 | locus YER002W, strain NOP16, hits give low values 1.01 | locus YER015W, strain faa2, hits give low values 1 | locus YER016W, strain bim1, hits give low values 0.998 | locus YER110C, hits give low values 1.01 | locus YER111C, strain swi4, hits give low values 1 | locus YER155C, strain BEM2 (second series), hits give low values 1.01 | locus YER155C, strain BEM2, hits give low values 1.01 | locus YER167W, strain BCK2, hits give low values 1 | locus YFR010W, strain ubp6, hits give low values 1 | locus YGL078C, strain dbp3, hits give low values 1 | locus YGL086W, strain mad1, hits give low values 0.994 | locus YGL167C, strain pmr1, hits give low values 1.01 | locus YGL173C, strain kem1, hits give low values 0.994 | locus YGL227W, strain vid30, hits give low values 1.02 | locus YGL240W, strain doc1, hits give low values 0.994 | locus YGL248W, strain PDE1, hits give low values 1 | locus YGL253W, strain hxk2, hits give low values 1.01 | locus YGR078C, strain PAC10, hits give low values 1 | locus YGR135W, strain pre9, hits give low values 1 | locus YGR252W, strain gcn5, hits give low values 0.902 | locus YHR013C, strain ard1, hits give low values 0.986 | locus YHR027C, strain rpn1, hits give low values 0.997 | locus YHR030C, strain SLT2, hits give low values 1 and 0.992 | locus YHR079C, strain IRE1 (second series), hits give low values 1.02 | locus YHR079C, strain IRE1, hits give low values 0.973 | locus YHR094C, strain hxt1, hits give low values 1 | locus YHR129C, strain ARP1, hits give low values 1.01 | locus YHR142W, strain chs7, hits give low values 1.01 | locus YHR200W, strain rpn10, hits give low values 1.01 | locus YIL066C, strain RNR3, hits give low values 1.01 | locus YIL073C, strain SPO22, hits give low values 1.05 | locus YIL125W, strain kgd1, hits give low values 0.994 | locus YIR030C, strain dcg1, hits give low values 1.02 | locus YJL092W, strain hpr5, hits give low values 1.01 | locus YJL095W, strain BCK1 (second series), hits give low values 1.01 | locus YJL095W, strain BCK1, hits give low values 0.983 and 0.99 | locus YJL115W, strain asf1, hits give low values 0.992 | locus YJL129C, strain trk1, hits give low values 0.986 | locus YJL134W, strain LCB3, hits give low values 1 | locus YJL154C, strain vps35, hits give low values 1 | locus YJL164C, strain tpk1, hits give low values 0.991 | locus YJL166W, strain qcr8, hits give low values 1.01 | locus YJL168C, strain set2, hits give low values 1.01 | locus YJL187C, strain SWE1 (second series), hits give low values 1 | locus YJL187C, strain SWE1, hits give low values 1.01 | locus YJR043C, strain POL32, hits give low values 0.995 | locus YJR066W, strain TOR1, hits give low values 0.952
